The entries come from a sample that favours hits as a whole.
CD40 NFkB inh = inhibitors of CD40-induced NF-kB signaling, primary screen, BL2 cells, luciferase reporter, single point | CD40L-induced, 4 h | inhibition, % at 10 µM | 83,000 compounds, 0.94% hits;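 active = mean inhibition of at least 50% with a set share of replicates also reaching that level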
Each line names hits and unclear results; the compound was inactive in the other large screens; ! = not active in a repeat; [ ] = another dose, or the depositor's remark.

C/C=C/c1ccc([C@@H]2[C@H](C#N)N(C(=O)NC3CCCC3)[C@H]2CO)cc1	none
Cc1cc(NC(=O)c2ccc3c(c2)OCCO3)no1	CD40 NFkB inh 78.5
COc1ccc(CNC(=O)c2noc3c2CCCCC3)cc1	none
C[C@H]1CNC(=O)[C@@H](Cc2ccc(C(F)(F)F)cc2)CCn2nncc2COC1	none
CC(C)(C)NCC(=Cc1ccccc1)C(=O)c1ccccc1	CD40 NFkB inh 52
CC1CC(C)C(=O)C(C(CC2CC(=O)NC(=O)C2)OC(=O)CC(=O)c2ccccc2)C1 (stereo not drawn)	CD40 NFkB inh 56
COc1ccc(-c2cc(-c3ccccc3)c(C#N)c(S(C)=O)n2)cc1 (stereo not drawn)	CD40 NFkB inh 76
C[C@@H]1CN([C@H](C)CO)C(=O)c2cccc(NC(=O)Nc3ccc(F)cc3)c2O[C@H]1CN(C)C(=O)Nc1ccc2c(c1)OCO2	none
CCOC(=O)C1CCCN(CCC(C)c2ccccc2)C1 (stereo not drawn)	none
COCCNC(=O)C[C@H]1C[C@H]2c3cc(NC(=O)CN(C)C)ccc3O[C@H]2[C@@H](CO)O1	none
C[n+]1c(-c2ccccc2)cc2c(=Cc3ccc([N+](=O)[O-])cc3)c3ccccc3n21	CD40 NFkB inh 110.0
O=S(=O)(/C(=C\c1ccc(C(F)(F)F)cc1)c1nc2ccccc2[nH]1)c1ccccc1	CD40 NFkB inh 60
CN(CC(=O)Nc1c(Cl)cccc1Cl)C(=O)c1ccc2nc[nH]c2c1	none
CC(C)(C)n1ncc2c(=O)n(CC(=O)NCc3ccc(F)cc3)cnc21	none
C[C@@H]1CN([C@H](C)CO)C(=O)c2cc(NS(=O)(=O)c3cccs3)ccc2O[C@@H](C)CCCCO[C@@H]1CN(C)Cc1ccc(Cl)c(Cl)c1	none
O=C(c1ccncc1)N1CC[C@@H]2[C@@H](CO)Nc3ccc(-c4ccc(F)cc4)cc3[C@@H]21	CD40 NFkB inh active[25 µM]
c1csc(C2=NNC(=NC3CCCCC3)SC2)c1	none
C[C@H](NC(=O)C[C@@H]1CC[C@H]2[C@@H](COc3ccc(NC(=O)C4CCOCC4)cc3C(=O)N2C)O1)c1ccccc1	none
C[C@H]1CN([C@@H](C)CO)C(=O)CCCn2cc(nn2)CO[C@H]1CN(C)C(=O)NC1CCCCC1	none
CC(=O)c1cccc(NC(=O)N2CCCc3ccccc32)c1	none
O=C(CNC(=O)c1ccc(Br)cc1)N/N=C/c1ccc[nH]1	none
O=C(Nc1nnc(C2CC2)s1)C1CC(=O)N(c2ccc3c(c2)OCCO3)C1 (stereo not drawn)	CD40 NFkB inh 51
O=C(CSc1ccc(Cl)cc1)NCc1ccco1	none
CCC(C)NC(=O)c1ccc([N+](=O)[O-])c(Cl)c1 (stereo not drawn)	none
CN(C)S(=O)(=O)c1ccc(NC(=O)Cn2ccsc2=N)cc1	none
CCCn1c(=O)c2ccccc2n2c(SCCOc3ccccc3)nnc12	none
COc1ccc(-c2onc(C)c2-c2ccc(C(=O)OC(C)C)o2)c(O)c1	CD40 NFkB inh 34
CN(C)CC(=O)N1[C@H](CO)[C@H](c2ccc(C#CC3CCCCC3)cc2)[C@@H]1C#N	none
COc1cccc(CN(C)C(=O)CNC(=O)c2ccc(-c3ccccc3)cc2)c1OC	none
O=C(Cc1ccc2c(c1)OCO2)NN=Cc1ccc([N+](=O)[O-])o1	CD40 NFkB inh 95.2
O=S(=O)(Nc1cccnc1)c1ccc2c(c1)OCCO2	none
Nc1c(C(=O)N2CCCC2)sc2nc3c(cc12)CCCCCC3	none
COc1ccc(/C=N/NC(=O)CCn2cnc3ccccc32)cc1	none
O=C(Cc1ccccc1)N1CC[C@@H]2[C@H]1c1cc(-c3cccc(F)c3)ccc1N[C@@H]2CO	CD40 NFkB inh 70[25 µM]
NC(=S)NN=Cc1nccc2c(C(F)(F)C(F)(F)C(F)(F)F)cccc12	none
CCCC#Cc1ccc2c(c1)[C@@H]1[C@@H](CCN1C(=O)CC1CC1)[C@@H](CO)N2C	none
c1ccc(OCCSc2nnnn2-c2ccccc2)cc1	none
Cc1ccc(C(=O)NCCN(C)C)cc1C	none
CCC(=O)N1C[C@H](O)COC[C@@H]2O[C@H](CC(=O)NC)CC[C@H]21	none
CSc1ncccc1C(=O)OCC(=O)Nc1ccc(C)c(S(=O)(=O)N2CCOCC2)c1	none
Cn1cccc1/C=N/NC(N)=S	none
O=C(COC(=O)c1ccc(Cl)c(S(=O)(=O)N2CCCCC2)c1)NC1CCCCC1	none
O=C(c1ccccc1)c1ccc(OCC(O)CNCc2ccc(F)cc2)cc1 (stereo not drawn)	none
C[C@H]1CN([C@@H](C)CO)C(=O)Cc2cc(NS(=O)(=O)c3ccc(F)cc3)ccc2O[C@@H]1CN(C)Cc1ccncc1	none
C[C@@H]1CCn2nncc2COC[C@H]2CCCN2C1=O	none
CN1C(=O)CSc2ccc(NC(=O)N3CCc4ccccc43)cc21	none
Cc1c(C(=O)N2CCN(C3CCS(=O)(=O)C3)CC2)oc2ccc(Cl)cc12 (stereo not drawn)	none
C[C@H]1CN([C@@H](C)CO)C(=O)c2cccc(NC(=O)c3ccncc3)c2O[C@H]1CN(C)S(=O)(=O)c1ccccc1	none
COc1ccc2c3c(n(C)c2c1)[C@H](CO)N(C(=O)Nc1ccc(F)cc1)CC31CN(C(=O)CN2CCOCC2)C1	none
Cc1ccc(NC(=S)NNC(=S)Nc2ccc(C)cc2)cc1	none
COc1ccccc1C(C)NC(=O)c1ccc(NC(=O)CC2SC(N3CCCC3)=NC2=O)cc1 (stereo not drawn)	none
O=C(c1ccncc1)N1CC[C@@H]2[C@H](CO)Nc3ccc(-c4ccc(F)cc4)cc3[C@@H]21	none
COc1ccc(NC(=O)c2cc(C3CCCCN3C(=O)c3cc(OC)c(C)c(OC)c3)on2)c(C)c1 (stereo not drawn)	none
C[C@@H]1CN([C@H](C)CO)C(=O)c2c(c3ccccc3n2C)-c2ccccc2CO[C@@H]1CN(C)C(=O)c1cc(Cl)cc(Cl)c1	CD40 NFkB inh 60[25 µM]
C[C@@H]1CN([C@H](C)CO)C(=O)c2c(c3ccccc3n2C)-c2ccccc2CO[C@H]1CN(C)C(=O)Nc1cccc(Cl)c1Cl	CD40 NFkB inh 54[25 µM]
O=C(c1ccccc1F)N1CC(=O)N2[C@H](C1)[C@@H](c1ccc(C#Cc3ccccc3)cc1)[C@@H]2CO	none
O=C(c1ccco1)N(CCC(c1ccccc1)c1ccco1)Cc1ccccc1 (stereo not drawn)	none
COc1cc2c(cc1OC)[C@@H]1Cc3ccc(OC)c(OC)c3CN1CC2	none
Cn1cnnc1SCc1ccc(F)c2ccccc12	none

Source: PubChem
